Results published in PubChem BioAssay (Tox21).
Several values for one entry are separate records, joined by “and”; a condition that tells them apart may be missing. Identical values can stand only once. Inconclusive results are not listed. Where a call stands in place of a potency, no number is given. A structure can be active in one record and inactive in another. Activity calls are given as the source filed them. Calls follow the shape of the dose curve; as a rule, active = well fitted curve in the direction sought with a large enough effect in the repeat runs; inconclusive = weak or mixed curves; inactive = no such curve, though single readings can be large; an effect the other way counts as inactive or inconclusive.

Legend:
[1] = Human pregnane X receptor (PXR) small molecule agonists, qHTS cell viability counter screen (AID 1346977); also: nearly all actives have a fitted effect of over 50% in size; also: potency is read from the fitted curve at half-maximal effect
How it was run: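 Fluorescence read-out (CellTiter-Fluor) of viability in PXR-Luc HepG2 cells, multiplexed with the luciferase agonist read. Compounds in DMSO added after 5hr plating; 24hr total exposure at 37C, 5% CO2.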

[2] = Caspase-3/7 induction in HepG2 cells by small molecules, qHTS assay (AID 1346978); also: nearly all actives have a fitted effect of over 15% in size
How it was run: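 Wild-type HepG2 cells, 2,000/well, settled 5 hr at 37 C and 5% CO2, then compound-treated for 17 hr; caspase-3/7 activity read by luminescent Caspase-Glo 3/7 after 30 min at room temperature.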

[3] = Caspase-3/7 induction in CHO-K1 cells by small molecules, qHTS cell viability counter screen (AID 1346979); also: nearly all actives have a fitted effect of over 35% in size; also: potency is read from the fitted curve at half-maximal effect
How it was run: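 CHO-K1 wt, 1,500 cells/well; 5hr pre-incubation 37C/5% CO2; compound pin transfer (DMSO); 16hr exposure; CellTiter-Fluor added, 1hr, fluorescence read.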

[4] = Caspase-3/7 induction in CHO-K1 cells by small molecules, qHTS assay (AID 1346980); also: nearly all actives have a fitted effect of over 15% in size; also: potency is read from the fitted curve at half-maximal effect
How it was run: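 Wild-type CHO-K1 cells exposed to compounds for 17hr at 37 C, 5% CO2. Caspase-3/7 activity then measured by Caspase-Glo 3/7 luminescence after 30min at room temperature.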

[5] = Caspase-3/7 induction in HepG2 cells by small molecules, qHTS cell viability counter screen (AID 1346981); also: nearly all actives have a fitted effect of over 30% in size; also: potency is read from the fitted curve at half-maximal effect
How it was run: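 CellTiter-Fluor fluorescence measured viability in the same wells used for Caspase-Glo 3/7. HepG2 (wild type) at 2,000 cells/well were pre-incubated 5 hr, dosed, and given reagent at 16 hr, with 1 hr further at 37C.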

[6] = molecular target: Nuclear receptor subfamily 1 group I member 2 (Homo sapiens) (UniProt O75469); test: Human pregnane X receptor (PXR) small molecule agonists, qHTS assay (AID 1346982); also: nearly all actives have a fitted effect of over 35% in size; also: potency is read from the fitted curve at half-maximal effect
Chain of Nuclear receptor subfamily 1 group I member 2 (Homo sapiens) (O75469 whole entry, looked up): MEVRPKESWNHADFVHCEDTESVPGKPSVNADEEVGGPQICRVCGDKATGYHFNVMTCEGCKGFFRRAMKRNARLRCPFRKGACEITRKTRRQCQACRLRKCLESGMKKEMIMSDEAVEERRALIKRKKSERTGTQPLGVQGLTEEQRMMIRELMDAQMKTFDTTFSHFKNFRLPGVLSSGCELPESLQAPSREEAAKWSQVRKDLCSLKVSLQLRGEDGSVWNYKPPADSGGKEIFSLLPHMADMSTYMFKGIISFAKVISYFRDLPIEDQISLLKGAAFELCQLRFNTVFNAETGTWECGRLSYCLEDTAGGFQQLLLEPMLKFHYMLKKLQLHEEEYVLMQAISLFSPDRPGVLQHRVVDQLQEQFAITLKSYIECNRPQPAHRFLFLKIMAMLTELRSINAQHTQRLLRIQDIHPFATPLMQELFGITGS
How it was run: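 Agonist mode: luminescence from ONE-Glo after 24 h compound exposure at 37C in HepG2 cells carrying hPXR-responsive CYP3A4 luciferase, plated in charcoal-stripped serum medium 5 h beforehand.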

[7] = molecular target: Cytochrome P450 2D6 (Homo sapiens) (UniProt P10635); test: Cytochrome P450 Family 2 Subfamily D Member 6 (CYP2D6) small molecule antagonists: luciferase reporter qHTS assay (AID 1671196); also: nearly all actives have a fitted effect of over 50% in size; also: potency is read from the fitted curve at half-maximal effect
Chain of Cytochrome P450 2D6 (Homo sapiens) (P10635 whole entry, looked up): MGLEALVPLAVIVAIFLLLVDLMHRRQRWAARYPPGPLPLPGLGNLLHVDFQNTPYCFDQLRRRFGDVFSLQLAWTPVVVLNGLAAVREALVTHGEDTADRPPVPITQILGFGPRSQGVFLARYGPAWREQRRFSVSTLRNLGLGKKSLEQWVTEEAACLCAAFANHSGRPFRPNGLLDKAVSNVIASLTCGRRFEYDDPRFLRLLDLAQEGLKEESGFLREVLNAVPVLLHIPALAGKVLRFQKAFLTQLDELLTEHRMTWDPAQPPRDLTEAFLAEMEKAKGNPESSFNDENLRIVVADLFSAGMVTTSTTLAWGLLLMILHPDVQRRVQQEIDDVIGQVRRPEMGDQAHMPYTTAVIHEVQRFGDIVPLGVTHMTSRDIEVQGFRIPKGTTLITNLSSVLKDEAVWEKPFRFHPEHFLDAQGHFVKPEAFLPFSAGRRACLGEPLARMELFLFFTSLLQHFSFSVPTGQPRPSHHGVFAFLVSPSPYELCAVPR
How it was run: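 CYP2D6 activity was followed as luminescence from its luciferin product after a 1 h NADPH-driven reaction at room temperature. Enzyme-substrate mix and compound were pre-incubated for 10 min, and the signal was read 20 min after adding detection reagent.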

[8] = molecular target: Nuclear receptor subfamily 1 group I member 2 (Rattus norvegicus) (UniProt Q9R1A7); test: Rat pregnane X receptor (rPXR) activation by small molecules, qHTS assay (AID 1346983); conditions: rPXR luciferase reporter cells, One-Glo luminescence, 24 h; stronger effect = higher value; also: nearly all actives have a fitted effect of over 20% in size
Chain of Nuclear receptor subfamily 1 group I member 2 (Rattus norvegicus) (Q9R1A7 whole entry, looked up): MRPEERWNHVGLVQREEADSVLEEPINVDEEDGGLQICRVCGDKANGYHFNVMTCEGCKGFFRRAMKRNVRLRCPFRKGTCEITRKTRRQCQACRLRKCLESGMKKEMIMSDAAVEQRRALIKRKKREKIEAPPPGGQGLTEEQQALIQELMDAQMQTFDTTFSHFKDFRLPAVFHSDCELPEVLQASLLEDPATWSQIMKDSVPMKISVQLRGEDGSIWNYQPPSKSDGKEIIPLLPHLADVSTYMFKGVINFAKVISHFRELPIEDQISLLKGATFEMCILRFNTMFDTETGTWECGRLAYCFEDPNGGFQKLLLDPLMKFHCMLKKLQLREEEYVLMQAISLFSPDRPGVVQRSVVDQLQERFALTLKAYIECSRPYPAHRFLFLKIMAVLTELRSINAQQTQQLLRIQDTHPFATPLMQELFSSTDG
How it was run: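 Cell-based rPXR activation assay: rPXR cells, 2,000 per well, rested 5hr at 37 C, then exposed to compounds in DMSO for 24 hr at 37 C. Luciferase activity read by One-Glo luminescence after 30 min at room temperature.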

[9] = molecular target: Nuclear receptor subfamily 1 group I member 2 (Homo sapiens) (UniProt O75469); test: CYP3A4 induction through human pregnane X receptor (PXR) by small molecules, qHTS assay (AID 1346984); also: nearly all actives have a fitted effect of over 40% in size
How it was run: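 Read-out is luminescence after One-Glo addition, following a 3 hr, 37C incubation with Luciferin-IPA CYP3A4 substrate (3uM final). Before that, compounds were on DPX-2 cells (HepG2 co-transfected with PXR element plus CYP3A4-promoter luciferase) for 24 hr at 37C.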

[10] = molecular target: Nuclear receptor subfamily 1 group I member 2 (Homo sapiens) (UniProt O75469); test: Human pregnane X receptor (PXR) activation by small molecules, qHTS assay (AID 1346985); also: nearly all actives have a fitted effect of over 40% in size
How it was run: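 DPX-2 cells (HepG2 co-transfected with a PXR response element and a CYP3A4-promoter luciferase construct) were seeded at 2,000 per well, rested 5 hr at 37C, then exposed to DMSO-dissolved compounds for 24 hr. Activation was read as luciferase luminescence.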

| SMILES | Potency [1] | Potency [2] | Potency [3] | Potency [4] | Potency [5] | Potency [6] | Potency [7] | max activation [8] | Potency [9] | outcome [10] |
| --- | --- | --- | --- | --- | --- | --- | --- | --- | --- | --- |
| NC(=O)NC(N)=O | inactive | inactive | inactive | inactive | inactive | inactive | inactive |  |  |  |
| CC(C)c1ccc(C(C)C)cc1 | inactive | inactive | inactive | inactive | inactive | inactive | inactive |  |  |  |
| OCC(O)CS (centres undefined) | inactive | inactive | inactive | inactive | inactive | inactive |  | -1.93% (inactive) | inactive | inactive |
| Clc1cccc(Cl)c1NC1=NCCN1 | inactive | inactive | inactive | inactive | inactive |  |  |  |  |  |
| Cc1ccc(Cl)cc1 | inactive | inactive | inactive | inactive | inactive | inactive | 33.5 µM (active) and inactive |  |  |  |
| CC(O)CNCC(C)O (centres undefined) | inactive | inactive | inactive | inactive | inactive | 61.5 µM (active) and inactive | inactive |  |  |  |
| CC(C=O)Cc1ccc(C(C)(C)C)cc1 (centres undefined) | inactive | inactive | inactive | inactive | inactive | inactive | inactive |  |  |  |
| CCCCCCCC(=O)O | inactive | inactive | inactive | inactive | inactive | inactive | inactive | 0.66% (inactive) | inactive | inactive |
| CN1CCCC1=O | inactive | inactive | inactive | inactive | inactive | 63.2 µM (active) and inactive | inactive |  |  |  |
| CC(=O)c1nccs1 | inactive | inactive | inactive | inactive | inactive | inactive | inactive |  |  |  |
| O=C1C(N(CO)C(=O)NCO)N(CO)C(=O)N1CO (centres undefined) | inactive | inactive | inactive | inactive | inactive | inactive | inactive |  |  |  |
| CCCCCCCCCCCCCC(=O)O | inactive | inactive | inactive | inactive | inactive | inactive |  |  |  |  |
| COc1ccc([C@@H]2CC(=O)c3c(O)cc(O[C@@H]4O[C@H](CO[C@@H]5O[C@@H](C)[C@H](O)[C@@H](O)[C@H]5O)[C@@H](O)[C@H](O)[C@H]4O)cc3O2)cc1OC | inactive | inactive | inactive | inactive | inactive | inactive |  |  |  |  |
| CS(=O)(=O)c1ccc(Cl)cc1 | inactive | inactive | inactive | inactive | inactive | inactive | inactive |  |  |  |
| O=[N+]([O-])c1ccccc1C(F)(F)F | inactive | inactive | inactive | inactive | inactive | inactive | inactive |  |  |  |
| O=C(O)Cc1c[nH]c2ccccc12 | inactive | inactive | inactive | inactive | inactive | inactive | inactive |  |  |  |
| OCCOCCOCCOCCOCCO | inactive | inactive | 15.7 µM (active) and inactive | inactive | inactive |  |  |  |  |  |
| C1CCCNCC1 | inactive | inactive | inactive | inactive | inactive | inactive |  |  |  |  |
| CCCCCC(C)=O | inactive and 61.1 µM (active) | inactive | inactive | inactive | inactive | inactive | inactive |  |  |  |
| CC/C(C)=N/O | inactive | inactive | inactive | inactive | inactive | inactive |  |  |  |  |
| Cc1nnc(NS(=O)(=O)c2ccc(N)cc2)s1 | inactive | inactive | inactive | inactive | inactive | inactive |  |  |  |  |
| Nc1cccc(N)n1 | inactive | inactive | inactive | inactive | inactive | inactive |  |  |  |  |
| COc1ccc2cc3[n+](cc2c1OC)CCc1cc2c(cc1-3)OCO2 | inactive | inactive | inactive | inactive | 54.9 µM (active) | inactive |  |  |  |  |
| CCOC(=O)c1ccc(O)cc1 | inactive | inactive | inactive | inactive | inactive | inactive |  | -2.61% (inactive) |  | inactive |
| Brc1ccc(Oc2ccc(Br)cc2)cc1 | inactive | inactive | inactive | inactive | inactive | inactive | inactive |  |  |  |
| Cc1ccccc1Cl | inactive | inactive | inactive | inactive | inactive | inactive |  |  |  |  |

| SMILES | Potency [1] | Potency [2] | Potency [3] | Potency [4] | Potency [5] | Potency [6] | Potency [7] | max activation [8] | Potency [9] | outcome [10] |
| --- | --- | --- | --- | --- | --- | --- | --- | --- | --- | --- |
| c1cnc2c(c1)ccc1cccnc12 | 1.26 µM (active) | inactive | 4.37 µM (active) and 6.11 µM (active) and 9.69 µM (active) | 978 nM (active) and 1.37 µM (active) and inactive | inactive | 2.76 µM (active) and 10.9 µM (active) and 24.3 µM (active) |  |  |  |  |
| O=C1CCCCCCCCCCC1 | inactive | inactive | inactive | inactive | inactive | inactive |  |  |  |  |
| Cc1ccc(C(C)C)cc1 | inactive | inactive | inactive | inactive | inactive | inactive | inactive |  |  |  |
| COc1cc(NC(=O)CC(C)=O)c(OC)cc1Cl | inactive | inactive | inactive | inactive | inactive | 68.9 µM (active) and 24.3 µM (active) | 79.6 µM (active) |  |  |  |
| C=CC(=O)NCOCCCC | inactive | inactive | inactive | inactive | inactive | inactive | 16.4 µM (active) and inactive |  |  |  |
| Cc1cc(C)c(O)c(C)c1 | inactive | inactive | 48.6 µM (active) and inactive | inactive | inactive | 30.6 µM (active) and inactive | inactive |  |  |  |
| OCc1ccc(Cl)cc1Cl | inactive | inactive | inactive | inactive | inactive | inactive |  | -2.12% (inactive) | inactive | inactive |
| CC(C)=CCC/C(C)=C/C=O | inactive | inactive | inactive | inactive | inactive | inactive | inactive |  |  |  |
| OCC(CO)(CO)CO | inactive | inactive | inactive | inactive | inactive | inactive |  |  |  |  |
| Nc1cccc(C(F)(F)F)c1 | inactive | inactive | inactive | inactive | inactive | inactive |  |  |  |  |
| O=c1c(O)c(-c2ccc(O)c(O)c2)oc2cc(O)cc(O)c12 | inactive | inactive | 54.5 µM (active) | inactive | 48.6 µM (active) and 54.5 µM (active) | 48.6 µM (active) and 69.1 µM (active) | 63.4 µM (active) and inactive | -3.01% (inactive) | inactive | inactive |
| CCCCCNCCCCC | inactive | inactive | inactive | inactive | inactive | inactive |  |  |  |  |
| OC1CCCCC1 | inactive | inactive | inactive | inactive | inactive | inactive | inactive |  |  |  |
| O=C(NCC1CCCCN1)c1cc(OCC(F)(F)F)ccc1OCC(F)(F)F (centres undefined) |  | inactive | inactive | inactive | inactive |  |  |  |  |  |
| COC(=O)OC | inactive | inactive | inactive | inactive |  | inactive |  |  |  |  |
| O=Cc1ccc(CO)o1 | inactive | inactive | inactive | inactive | inactive | inactive | inactive |  |  |  |
| CCCCCCC(=O)O | inactive | inactive | inactive | inactive | inactive | inactive | inactive |  |  |  |
| CC(=O)OC/C=C(\C)CCC=C(C)C | inactive | inactive | inactive | inactive | inactive | inactive | inactive |  |  |  |
| OC[C@H]1O[C@@H](Oc2ccc(O)cc2)[C@H](O)[C@@H](O)[C@@H]1O | inactive | inactive | inactive | inactive |  | inactive | inactive | -0.143% (inactive) |  | inactive |
| CC(C)(CO)CO | inactive | inactive | inactive | inactive |  | inactive | inactive |  |  |  |
| Oc1ccc(Cc2ccccc2O)cc1 | inactive | inactive | inactive | inactive | inactive | 61.9 µM (active) | inactive |  |  |  |
| CC(=O)CC(=O)N(C)C | inactive | inactive | inactive | inactive |  | inactive |  |  |  |  |
| CCCCC(CC)COC(=O)c1ccc(C(=O)OCC(CC)CCCC)cc1 (centres undefined) | inactive | inactive | inactive | inactive |  | inactive | inactive |  |  |  |
| O=C(O)C1=NN(c2ccc(S(=O)(=O)O)cc2)C(=O)C1 | inactive | inactive | inactive | inactive |  | inactive | inactive |  |  |  |
| Nc1nc(N)c2nc(-c3ccccc3)c(N)nc2n1 | inactive | inactive |  | inactive |  | 49.1 µM (active) and 61.1 µM (active) and 26.6 µM (active) |  |  |  |  |
